Results on six molecules are retold here after PubChem BioAssay (NCATS).

Inconclusive results are not listed. Active and inactive are the calls of the source. Unless noted, calls come from the whole dose curve; as a rule, active = well fitted curve in either direction with a large enough effect (not every such curve was filed as active); inconclusive = small, poorly fitted or top-dose-only effect, or another doubt; inactive = flat fitted curve, though single readings scatter.

For assay [1], the target named is Lysosomal acid glucosylceramidase (Homo sapiens) (UniProt P04062). Description: Glucocerebrosidase-p2 (AID 348; in the data active = potency below about 10 µM; note: potency is the fitted concentration of half-maximal effect). As to conditions: purified GBA, blue fluorogenic substrate, 40 min. A digest of the protocol:
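Compounds titrated from 0.6 nM upwards against 0.2 nM enzyme in pH 5.9 citric acid/KH2PO4, taurocholate, tween-20; blue fluorogenic substrate 80 uM, 40 min room temperature, stopped and read Ex 365/Em 440 for AC50.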

Assay [2] in a line: AP1 Signaling Pathway (AID 357).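 Note: ME-180 reporter cells stimulated with EGF at its EC50 level; % is set by controls: 0 for no effect and ±100 for the full control effect.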 As to conditions: ME-180 AP-1-bla reporter, EGF-induced, beta-lactamase ratio, 5 h; at 7.69 µM (top of the series) unless noted. Put shortly: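 Beta-lactamase reporter under AP-1 response element, ME-180 background. Stimulus: EC50 EGF. Compound exposure 5 h, 37 °C. Detection: CCF4, 2.5 h RT, 460/530 nm. Values: AC50 from titration.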
Assay [3] concerns the target Cytochrome P450 1A2 (Homo sapiens) (UniProt P05177). Description: p450-cyp1a2 (AID 410; calls by dose curve; note: potency is the fitted concentration of half-maximal effect;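 for activity change, negative = inhibition: -100% = full effect of reference inhibitor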). As to conditions: recombinant CYP1A2, luciferin-ME demethylation, luminescence; series mostly up to 57 µM. A digest of the protocol: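 Human CYP1A2 (20nM) demethylated Luciferin-ME at its Km (100uM) in 100mM KPO4. After 10 min compound preincubation, NADPH regeneration ran the reaction 60 min at room temperature. Luciferin was read by luminescence, normalized to 57 uM furafylline.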

Assay [4] is described as follows: NFAT Signaling Pathway (AID 444).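 Note: carbachol stimulus at about its EC50 of 1 µM final; % is set by controls: 0 for no effect and ±100 for the full control effect.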 As to conditions: Jurkat NFAT-bla M1, carbachol, beta-lactamase ratio, 5 h; at 7.69 µM (top of the series) unless noted. Put shortly: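 Jurkat cells carrying an NFAT-driven β-lactamase reporter and co-transfected muscarinic M1 receptor were treated with compound plus carbachol (1 uM final, an EC50 level) for 5 h at 37 °C. CCF4 loading followed for 1 h at RT; 460/530 nm ratio gave %activity.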

Assay [5] in a line: Stat Signaling Pathway (AID 446).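 Note: ME-180 cervical cancer cells given 40 pM IL-6 alongside compound; SIE-controlled beta-lactamase reporter measured as 460/530 nm FRET emission ratio; % is set by controls: 0 for no effect and ±100 for the full control effect.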 As to conditions: ME-180 SIE beta-lactamase reporter, IL-6 stimulated, 5 h; at 7.69 µM (top of the series) unless noted. A digest of the protocol: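 ME-180 SIE-bla cells; overnight plating; cpd + IL-6 40 pM, 5 h, 37 C; LiveBLAzer 2.5 h RT; 460/530 nm emission ratio. Normalized to 300 pM IL-6 and 125 nM JAK inhibitor controls.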
Assay [6] has as its target Glucocorticoid receptor (Homo sapiens) (UniProt P04150). In words: GR-GFP Redistribution (AID 450;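 active = compounds whose dose series gives a full or clear partial fitted curve of increased nuclear translocation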; note: potency is the fitted concentration of half-maximal effect). As to conditions: U2OS GR-GFP nuclear translocation, laser cytometry, 2 h.
Assay [7] shares this target. In words: GR-EFC Redistribution (AID 451; calls by dose curve; note: potency is the fitted concentration of half-maximal effect). As to conditions: CHO-K1 GR-EFC translocation, beta-gal luminescence, 2 h. Put shortly:
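CHO-K1 cells stably expressing nuclear-localized β-gal enzyme acceptor and GR fused C-terminally to the enzyme donor fragment; ligand-driven nuclear translocation restores β-gal by complementation. Compounds titrated up to 46 uM final, 2 h at 37 °C; luminescence read.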

Assay [8] deals with Mitogen-activated protein kinase 10 (Mus musculus) (UniProt Q61831). Description: JNK3 AlphaScreen Assay (AID 530).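 Note: kinase came from lysate of stimulated human HepG2 cells; % is set by controls: 0 for no effect and ±100 for the full control effect.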 As to conditions: JNK3 lysate, c-Jun phosphorylation; series mostly up to 57.1 µM. Put shortly: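 JNK3 came from HepG2 lysates pre-activated with IL-1beta and TNF-alpha and phosphorylated biotinylated GST-cJun (1-79) at 10 uM ATP, pH 7.6, room temperature. Compounds were titrated. AlphaScreen signal used anti-phospho-cJun (Ser73) antibody.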
On the technique in general: Bead proximity is the source of the signal in Alpha formats.

Assay [9] concerns the target 3',5'-cyclic-AMP phosphodiesterase 4B (Homo sapiens) (UniProt Q07343). Description: qHTS Assay for Inhibitors of PDE-IV (AID 607; active = well fitted activation curve with a large enough effect in the main read-out, with a control signal flat, not every such curve was filed as active; note: % of control where 0% means no effect). Particulars: HEK293 ACTOne CNG channel cells, membrane potential fluorescence; series mostly up to 22.9 µM. Put shortly:
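ACTOne HEK293 cells carry a modified cAMP-gated CNG channel and express endogenous PDE4; plated 1000 cells/well, compounds up to 22.9 uM final. Membrane-potential dye fluorescence (ex 535/em 590) was read; parental cells received 10 uM forskolin + 100 uM RO 20-1724.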
In general terms: In qHTS, concentration-response curves come from the screen itself.

Assay [10] addresses Cytochrome P450 3A4 (Homo sapiens) (UniProt P08684). In words: qHTS Assay for Inhibitors and Substrates of Cytochrome P450 3A4 (AID 884; active = well fitted curve in the direction sought with a large enough effect; an effect the other way counts as inactive or inconclusive; note: potency is the fitted concentration of half-maximal effect; nearly all actives have a fitted effect of over 50% in size). Particulars: recombinant CYP3A4, Luciferin-PPXE luminescence; series mostly up to 57.1 µM. A digest of the protocol: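 20 nM human CYP3A4 with 25 uM Luciferin-PPXE (at KM) in 200 mM KPO4, preincubated 10 min with compound; NADPH regeneration started a 60 min RT reaction. Luciferin detected by luminescence, normalized to 57 uM ketoconazole as full inhibition.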

Assay [11] has the same target. In words: qHTS Assay for Activators of Cytochrome P450 3A4 (AID 885; active = well fitted curve in the direction sought with a large enough effect; an effect the other way counts as inactive or inconclusive; note: nearly all actives have a fitted effect of over 65% in size). As to conditions: recombinant CYP3A4, Luciferin-PPXE luminescence, 60 min; series mostly up to 57.1 µM. A digest of the protocol:
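20nM CYP3A4 + 25uM Luciferin-PPXE (=KM), 200mM KPO4; cpd 10 min RT; NADPH regen, 60 min RT; stop w/ detection buffer, 20 min; luminescence. Normalized to 57 uM ketoconazole.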

Assay [12] in a line: qHTS Assay for Lipid Storage Modulators (AID 1519; calls by dose curve). Particulars: Drosophila S3 cells, BODIPY lipid droplet/cell ratio, laser cytometry, cells loaded with oleic acid; for activity change, negative = inhibition: at 57.5 µM (top of the series). A digest of the protocol: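 Cells seeded at 5,000 per well were treated with compounds over a concentration series and loaded with oleic acid (400 uM, as added). Lipid droplet fluorescence (488 nm excitation, 500-530 nm channel) was read by laser-scanning cytometry and normalized to 20 uM Triacsin C.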

The nature of assay [13]: Primary qHTS for small molecule stabilizers of the endoplasmic reticulum resident proteome: Secreted ER Calcium Modulated Protein (SERCaMP) assay (AID 1508630; active = well fitted curve in the direction sought with a large enough effect; an effect the other way counts as inactive or inconclusive; note: % is set by controls: 0 for no effect and ±100 for the full control effect). As to conditions: SH-SY5Y GLuc-SERCaMP (Gaussia luciferase released on ER calcium loss) secretion, thapsigargin, luminescence; series mostly up to 38.4 µM. A digest of the protocol:
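GLuc-SERCaMP-expressing SH-SY5Y cells, pretreated 16 h with compound, are challenged with thapsigargin to empty ER calcium stores; after 4 h, coelenterazine is added directly to the medium and luminescence is imaged.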

The target in assay [14] is Cytochrome P450 2C19 (Homo sapiens) (UniProt P33261). Description: qHTS Assay for Inhibitors and Substrates of Cytochrome P450 2C19 (AID 899; active = well fitted curve in the direction sought with a large enough effect; an effect the other way counts as inactive or inconclusive; note: potency is the fitted concentration of half-maximal effect; nearly all actives have a fitted effect of over 60% in size). Particulars: recombinant CYP2C19, luciferin-H EGE luminescence; series mostly up to 57.1 µM. Put shortly:
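NADPH-dependent conversion of Luciferin-H EGE (10uM, at KM) by 5nM enzyme in 50mM KPO4, 60 min at 37C following 10 min compound preincubation. Stopped with luciferin detection buffer; luminescence read after 20 min.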

A short description of assay [15]: Confirmation and Secondary Assay for Modulators of Hemoglobin Beta Chain Splicing at IVS2 654 locus (AID 910; active = well fitted curve in the direction sought with a large enough effect; an effect the other way counts as inactive or inconclusive;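 note: per-well total GFP intensity by laser scanning cytometry after 2-day treatment; % of control where 0% means no effect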). As to conditions: HeLa EGFP-654 splicing reporter, GFP fluorescence, 48 h; series mostly up to 38.3 µM. A digest of the protocol: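 HeLa cells stably carrying EGFP interrupted by mutant beta-globin IVS2-654 intron (CMV-driven) were treated with compound for 2 days at 37C; corrected splicing was scored as total peak GFP intensity per well (488 nm excitation, 500-520 nm emission).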

Assay [16] in a line: Confirmation and Secondary Assay for Modulators of Hemoglobin Beta Chain Splicing at IVS2 705 locus (AID 930; active = well fitted curve in the direction sought with a large enough effect; an effect the other way counts as inactive or inconclusive;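 note: HeLa cells stably expressing the EGFP-705 splicing reporter; % of control where 0% means no effect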). Particulars: HeLa EGFP-705 splicing reporter, GFP fluorescence, 48 h; series mostly up to 38.3 µM. A digest of the protocol: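 Restored EGFP fluorescence after 2-day compound exposure reports splicing correction in IVS2-705 EGFP reporter HeLa cells; positive control was 500 nM splice-blocking PNA oligo. Signal measured as well total peak GFP intensity (488 nm excitation).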

The mark [17] stands for this setting: measured here: cell count channel max response.
The mark [18] stands for this setting: measured here: lipid channel max response.

Lysosomal acid glucosylceramidase (Homo sapiens), sequence (P04062 whole entry, looked up): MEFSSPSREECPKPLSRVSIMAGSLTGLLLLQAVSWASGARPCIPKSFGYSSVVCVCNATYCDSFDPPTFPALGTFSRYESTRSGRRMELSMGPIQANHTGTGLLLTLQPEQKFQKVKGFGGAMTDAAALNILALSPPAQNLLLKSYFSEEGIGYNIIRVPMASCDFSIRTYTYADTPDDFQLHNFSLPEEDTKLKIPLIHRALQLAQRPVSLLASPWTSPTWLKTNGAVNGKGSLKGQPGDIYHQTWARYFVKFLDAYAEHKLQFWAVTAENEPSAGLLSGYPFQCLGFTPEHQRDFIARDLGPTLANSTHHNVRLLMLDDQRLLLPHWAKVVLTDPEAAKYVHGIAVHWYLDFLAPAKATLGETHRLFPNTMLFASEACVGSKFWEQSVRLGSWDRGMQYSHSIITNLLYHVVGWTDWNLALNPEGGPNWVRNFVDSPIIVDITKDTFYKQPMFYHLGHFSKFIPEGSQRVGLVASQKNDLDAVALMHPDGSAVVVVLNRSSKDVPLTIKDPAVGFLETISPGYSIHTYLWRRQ
Cytochrome P450 1A2 (Homo sapiens), sequence (P05177 whole entry, looked up): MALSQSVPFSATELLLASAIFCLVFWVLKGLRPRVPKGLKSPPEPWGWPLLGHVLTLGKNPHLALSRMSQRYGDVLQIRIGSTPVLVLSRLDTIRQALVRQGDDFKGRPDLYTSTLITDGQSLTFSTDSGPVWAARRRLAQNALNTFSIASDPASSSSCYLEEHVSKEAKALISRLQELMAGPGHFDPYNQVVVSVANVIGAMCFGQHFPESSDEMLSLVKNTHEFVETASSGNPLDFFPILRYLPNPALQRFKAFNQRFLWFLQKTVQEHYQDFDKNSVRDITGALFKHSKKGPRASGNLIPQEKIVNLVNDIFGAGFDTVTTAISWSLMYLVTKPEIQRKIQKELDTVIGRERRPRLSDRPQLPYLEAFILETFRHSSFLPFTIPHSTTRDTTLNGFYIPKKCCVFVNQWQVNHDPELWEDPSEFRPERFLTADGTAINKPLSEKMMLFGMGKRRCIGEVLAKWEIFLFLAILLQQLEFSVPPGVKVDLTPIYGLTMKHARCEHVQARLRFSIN
Glucocorticoid receptor (Homo sapiens), sequence (P04150 whole entry, looked up): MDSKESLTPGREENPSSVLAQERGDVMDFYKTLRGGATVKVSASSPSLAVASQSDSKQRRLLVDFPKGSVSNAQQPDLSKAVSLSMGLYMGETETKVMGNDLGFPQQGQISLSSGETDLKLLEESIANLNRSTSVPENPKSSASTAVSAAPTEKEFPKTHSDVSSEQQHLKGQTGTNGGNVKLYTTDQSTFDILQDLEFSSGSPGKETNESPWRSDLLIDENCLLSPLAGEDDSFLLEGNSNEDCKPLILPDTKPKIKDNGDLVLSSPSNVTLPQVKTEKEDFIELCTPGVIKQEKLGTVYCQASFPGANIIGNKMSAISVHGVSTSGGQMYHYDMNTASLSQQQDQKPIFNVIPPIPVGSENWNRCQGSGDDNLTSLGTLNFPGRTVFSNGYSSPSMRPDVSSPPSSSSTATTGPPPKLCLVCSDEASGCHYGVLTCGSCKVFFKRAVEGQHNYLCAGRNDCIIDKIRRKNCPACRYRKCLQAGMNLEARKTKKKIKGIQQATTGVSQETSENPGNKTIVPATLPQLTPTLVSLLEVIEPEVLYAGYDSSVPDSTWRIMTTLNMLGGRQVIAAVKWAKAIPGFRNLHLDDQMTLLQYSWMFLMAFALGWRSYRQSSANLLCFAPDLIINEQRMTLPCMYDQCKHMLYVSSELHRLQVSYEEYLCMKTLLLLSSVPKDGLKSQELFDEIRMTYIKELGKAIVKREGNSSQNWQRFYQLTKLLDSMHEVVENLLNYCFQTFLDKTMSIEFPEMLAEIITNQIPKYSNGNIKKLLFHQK
Cytochrome P450 3A4 (Homo sapiens), sequence (P08684 whole entry, looked up): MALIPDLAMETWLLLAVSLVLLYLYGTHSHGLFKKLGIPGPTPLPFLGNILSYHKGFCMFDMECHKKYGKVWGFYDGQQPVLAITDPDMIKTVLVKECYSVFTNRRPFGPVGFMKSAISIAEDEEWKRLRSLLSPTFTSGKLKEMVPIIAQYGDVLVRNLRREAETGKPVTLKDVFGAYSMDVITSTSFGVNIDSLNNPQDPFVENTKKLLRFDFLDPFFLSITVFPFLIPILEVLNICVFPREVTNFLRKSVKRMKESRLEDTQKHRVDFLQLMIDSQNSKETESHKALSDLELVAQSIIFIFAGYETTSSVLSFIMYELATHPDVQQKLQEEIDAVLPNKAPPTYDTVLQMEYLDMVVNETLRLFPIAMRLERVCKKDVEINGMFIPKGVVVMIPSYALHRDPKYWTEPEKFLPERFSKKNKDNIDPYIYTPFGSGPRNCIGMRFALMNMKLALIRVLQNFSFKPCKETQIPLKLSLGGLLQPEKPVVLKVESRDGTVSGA
3',5'-cyclic-AMP phosphodiesterase 4B (Homo sapiens), sequence (Q07343 whole entry, looked up): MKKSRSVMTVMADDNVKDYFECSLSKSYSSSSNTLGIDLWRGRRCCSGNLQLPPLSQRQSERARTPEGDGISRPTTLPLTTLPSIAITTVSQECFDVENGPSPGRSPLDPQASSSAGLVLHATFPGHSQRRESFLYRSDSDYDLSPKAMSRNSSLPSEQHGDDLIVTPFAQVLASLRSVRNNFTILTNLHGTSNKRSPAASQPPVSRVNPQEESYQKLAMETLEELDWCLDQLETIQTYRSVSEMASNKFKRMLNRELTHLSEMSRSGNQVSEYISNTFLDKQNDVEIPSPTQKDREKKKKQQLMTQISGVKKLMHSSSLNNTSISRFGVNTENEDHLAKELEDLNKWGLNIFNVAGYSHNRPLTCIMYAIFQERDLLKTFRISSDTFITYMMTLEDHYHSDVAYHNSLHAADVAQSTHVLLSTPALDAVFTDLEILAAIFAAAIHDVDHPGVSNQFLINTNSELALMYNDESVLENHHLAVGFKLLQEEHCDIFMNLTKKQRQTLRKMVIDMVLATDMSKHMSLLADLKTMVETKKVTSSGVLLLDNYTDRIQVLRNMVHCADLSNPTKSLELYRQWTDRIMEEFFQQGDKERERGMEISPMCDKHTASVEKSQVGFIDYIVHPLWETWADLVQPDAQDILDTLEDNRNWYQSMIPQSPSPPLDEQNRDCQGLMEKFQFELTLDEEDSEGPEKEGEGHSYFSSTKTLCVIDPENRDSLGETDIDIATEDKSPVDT
Cytochrome P450 2C19 (Homo sapiens), sequence (P33261 whole entry, looked up): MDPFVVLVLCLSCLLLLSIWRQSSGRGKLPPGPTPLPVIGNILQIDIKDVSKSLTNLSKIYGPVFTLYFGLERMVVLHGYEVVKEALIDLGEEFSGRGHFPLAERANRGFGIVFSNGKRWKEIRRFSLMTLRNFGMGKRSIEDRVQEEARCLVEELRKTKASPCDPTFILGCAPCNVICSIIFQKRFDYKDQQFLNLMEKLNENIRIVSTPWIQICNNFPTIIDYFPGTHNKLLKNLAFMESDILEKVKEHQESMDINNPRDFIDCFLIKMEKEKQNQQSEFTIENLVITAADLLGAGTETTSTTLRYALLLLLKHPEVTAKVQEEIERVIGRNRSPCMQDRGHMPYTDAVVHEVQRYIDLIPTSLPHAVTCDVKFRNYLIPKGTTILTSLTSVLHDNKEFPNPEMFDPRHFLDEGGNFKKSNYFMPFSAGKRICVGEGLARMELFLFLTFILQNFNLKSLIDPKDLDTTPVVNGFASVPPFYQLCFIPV

`COc1ccc(-n2c(=O)c(-c3cn(C)c4ccccc34)nc3cnc(OC)nc32)cc1`: the Potency in assay [1] is > 11.4 µM (inactive); in assay [6], > 9.22 µM (inactive); in assay [7], > 46 µM (inactive); in assay [10], 1.58 µM (active). The figures for the activity change, negative = inhibition in assay [2], in assay [4] and in assay [12] were -6.77% (inactive), -7.96% (inactive) and -13.3% (inactive), respectively. Moreover, the Potency result in assay [3], in assay [9], in [11] and in assay [13] was “inactive” throughout. In addition, in [5], the activity, negative = inhibition was 5.87% (inactive). Further, the call in [8] was inactive. In addition, the max response in [12] (setting [17]) was 4.94%; in assay [12] (setting [18]) it was -9.54%.

With `COc1ncc2ncc(=O)n(C)c2n1`, the Potency in assay [1] was > 11.4 µM (inactive); in assay [3] it was 12.6 µM (active); in assay [6], > 9.22 µM (inactive); in [7], > 46 µM (inactive). Moreover, the activity change, negative = inhibition is -3.14% (inactive) in [2], 2.1% (inactive) in assay [4] and 6.15% (inactive) in [12]. Also, in assay [5], the activity, negative = inhibition is -12.1% (inactive). The molecule was called inactive in [8]. The Potency result in [9] and in assay [13] was “inactive” in each case. The max response in assay [12] (setting [17]) was 14.9%; in [12] (setting [18]), 24.1%.

Turning to `Cc1nc2cnc(N3CCOCC3)nc2n(CCC#N)c1=O`, the Potency in assay [1] was > 11.4 µM (inactive); in [3], 12.6 µM (active); in assay [6], > 9.22 µM (inactive); in assay [7], > 46 µM (inactive). The activity change, negative = inhibition in assay [2] is 2.45% (inactive); in assay [4] it was -9.52% (inactive); in assay [12], 5.38% (inactive). For the same molecule, in assay [5], the activity, negative = inhibition is 21.2% (inactive). In addition, the result in assay [8] was inactive. Further, the values for the max response in assay [12] (setting [17]) and in [12] (setting [18]) were 1.22% and 11.9%, respectively. The Potency entry in [13] is “inactive”.

`Cc1nc2cnc(Nc3ccccc3)nc2n(C)c1=O`: the Potency in assay [1] is > 11.4 µM (inactive); in assay [3], 1.26 µM (active); in assay [6], > 9.22 µM (inactive); in assay [7] it was > 46 µM (inactive). Also, the activity change, negative = inhibition in assay [2] is -16.6% (inactive); in assay [4] it was -8.95% (inactive); in [12], -9.81% (inactive). For the same molecule, the activity, negative = inhibition in [5] was -15.2% (inactive). In addition, the outcome in assay [8] was inactive. Further, the Potency entry in [9], in assay [11] and in [13] was “inactive” each time. The max response in [12] (setting [17]) stood at 9.14%; in assay [12] (setting [18]), 2.52%.

Consider `CN(C)c1ccc(-c2cncnc2NCc2cccs2)cc1`, for which the Potency was > 11.4 µM (inactive) in [1]; 0.398 µM (active) in [3]; > 46 µM (inactive) in assay [6]; > 46 µM (inactive) in assay [7]; 0.794 µM (active) in assay [10]; 0.631 µM (active) in assay [14]. Also, the activity change, negative = inhibition in [2] is -15.1% (inactive); in [4], 2.25% (inactive); in assay [12] it was 7.98% (inactive). In [5], the activity, negative = inhibition was -0.237% (inactive). The Potency result in assay [11] and in assay [13] was “inactive” each time. The result in [15] and in assay [16] was inactive. Besides, the max response in assay [12] (setting [17]) worked out at 4.82%; in [12] (setting [18]) it was 15.4%.

`COCC(=O)N1CCC2(CC1)CCN(c1ccccn1)CC2`: the Potency in assay [1] was > 11.4 µM (inactive); in assay [7] it was > 46 µM (inactive). Besides, the activity change, negative = inhibition is -16.4% (inactive) in [2], -3.68% (inactive) in [4] and 2.07% (inactive) in assay [12]. Besides, the Potency result in [3], in assay [9] and in assay [13] was “inactive” in each case. Besides, in [5], the activity, negative = inhibition is -8.73% (inactive). Moreover, the call in assay [8] was inactive. For the same molecule, the max response was 0.785% in assay [12] (setting [17]) and 4.41% in assay [12] (setting [18]).
